Rows were chosen to be rich in hits. Some 2.9% of all compounds tested hit in one or more screens of this group.
Rango complex inh = Rango-importin beta binding inhibition. Rango CFP/YFP FRET sensor + importin beta, 45 min. Potency, µM (titrated, usually from 92.2 µM), for inactives: at the top dose inhibition of complex formation. 340,000 compounds, 0.031% hits;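 note: potency is the fitted concentration of half-maximal effect; 0% = DMSO wells and 100% = buffer wells lacking importin beta; nearly all actives have a fitted effect of over 15% in size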
Target sequence (Q14974 whole entry, looked up): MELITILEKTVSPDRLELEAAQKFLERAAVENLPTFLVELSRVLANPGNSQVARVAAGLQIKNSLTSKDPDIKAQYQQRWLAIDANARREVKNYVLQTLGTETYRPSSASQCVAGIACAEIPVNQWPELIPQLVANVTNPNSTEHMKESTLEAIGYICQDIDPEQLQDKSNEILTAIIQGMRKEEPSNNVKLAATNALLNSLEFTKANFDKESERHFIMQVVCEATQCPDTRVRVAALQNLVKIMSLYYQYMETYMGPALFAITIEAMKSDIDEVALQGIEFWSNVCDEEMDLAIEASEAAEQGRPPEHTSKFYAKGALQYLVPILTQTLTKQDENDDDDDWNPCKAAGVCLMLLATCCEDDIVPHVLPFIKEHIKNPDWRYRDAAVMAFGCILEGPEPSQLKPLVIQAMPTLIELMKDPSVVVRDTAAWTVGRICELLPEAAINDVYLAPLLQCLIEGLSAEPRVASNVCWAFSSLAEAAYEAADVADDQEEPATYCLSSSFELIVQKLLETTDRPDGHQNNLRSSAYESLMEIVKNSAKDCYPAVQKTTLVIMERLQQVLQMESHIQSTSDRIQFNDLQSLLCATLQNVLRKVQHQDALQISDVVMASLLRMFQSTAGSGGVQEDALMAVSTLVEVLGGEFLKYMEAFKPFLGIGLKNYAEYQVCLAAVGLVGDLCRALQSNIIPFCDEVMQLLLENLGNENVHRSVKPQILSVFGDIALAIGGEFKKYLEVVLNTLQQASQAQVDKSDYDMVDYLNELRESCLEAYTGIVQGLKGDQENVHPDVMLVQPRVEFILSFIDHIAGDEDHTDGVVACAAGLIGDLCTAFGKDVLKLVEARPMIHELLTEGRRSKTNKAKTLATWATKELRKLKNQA
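FRET biosensor Rango (snurportin 1 IBB between N-terminal EYFP and C-terminal Cerulean), 50 nM in PBS/1 mM DTT/0.02% Tween-20/0.1% BSA, preincubated 5 min RT with compound; 0.125 microM importin beta added, 45 min RT, CFP/YFP FRET ratio read.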
Rango dissoc inh = inhibitors of RanGTP-induced Rango-importin beta complex dissociation; O95149+P62826; Biochemical FRET Rango-importin beta, RanGTP-induced dissociation; Potency, µM (top dose mostly 46.1 µM), for inactives: top-dose activity change, negative = inhibition; 340,000 compounds, 0.071% hits; AID 540253; note: potency is the fitted concentration of half-maximal effect; % of control where 0% means no effect; nearly all actives have a fitted effect of over 45% in size
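Recombinant Rango FRET biosensor (EYFP–snurportin 1 IBB–cerulean CFP10) at 0.1 uM premixed with 0.25 uM importin beta in PBS, 1 mM DTT, 0.02% Tween-20, 0.1% BSA. Compound added 5 min; RanGTP-RCC1 (0.6 uM Ran, 2 mM GTP, 0.2 uM RCC1) then triggers release, read at 45 min.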
TSG101-PTAP inh = blocks PTAP/TSG101 interaction to inhibit HIV-1 budding. Fluorescence polarization, FITC-PTAP peptide / Tsg101 binding. 340,000 tested, under 10 active. Potency, µM (highest dose often 115 µM), for inactives: top-dose activity change, negative = inhibition, usual class: inhibitors. Q99816; active = well fitted inhibition curve with a large enough effect in the main read-out, with a control signal flat, not every such curve was filed as active; inconclusive = small, poorly fitted or top-dose-only effect, or effect the other way, or a change in a side signal; inactive = no such curve, though single readings can be large or run the other way; note: potency is the fitted concentration of half-maximal effect; % of control where 0% means no effect
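Tsg101 binding domain (10 uM final) was mixed with compound and a FITC-labeled PTAP peptide (50 nM final) in HEPES pH 7.5 buffer with NaCl, Tween 20, EDTA and TCEP; fluorescence polarization was read after 20 min at r.t.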
DRD3 agonist = D3 dopamine receptor (human) agonism; P35462; 410,000 compounds, 0.58% hits; AID 652048; D3R DiscoveRx beta-arrestin cells, luminescence, 90 min; max activation, %; in the data active = max activation above about 30%; note: 0% is about no effect
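Agonist mode: compounds and dopamine controls were applied to plated cells for 90 min at 37 degrees C after an overnight attachment at 1500 cells/well. Luminescent read-out followed 30 - 60 minutes at room temperature with DiscoveRx detection reagent.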
MmCpn inh = blocks the Methanococcus maripaludis chaperonin Mm-Cpn; purified Mm-Cpn ATPase, ADP Transcreener TR-FRET; 330,000 compounds, 0.031% hits; Potency, µM (titrated, usually from 76.9 µM), without a hit: at the highest dose activity, negative = inhibition, usual class: inhibitors; AID 504842; active = well fitted inhibition curve with a large enough effect; inconclusive = small, poorly fitted or top-dose-only effect; note: potency is the fitted concentration of half-maximal effect; % is set by controls: 0 for no effect and ±100 for the full control effect; nearly all actives have a fitted effect of over 80% in size
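TR-FRET (320 nm excitation; 590 and 665 nm emission) reports ADP made from 10 uM ATP by 25 nM enzyme; compounds were preincubated 10 min, reaction run 30 min, both at 37°C.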
DRD3 antagonist = antagonists of human D3 dopamine receptor | D3R cells, DiscoveRx beta-arrestin luminescence, antagonist mode; stronger effect = lower value | max response, negative = inhibition, % | 360,000 compounds, 2.5% hits | AID 652054; in the data active = max response below about -50%; inconclusive = no clear call, values can overlap the other calls; note: % is set by controls: 0 for no effect and ±100 for the full control effect
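Cells plated overnight at 1500 cells/well, then exposed to library compounds with dopamine controls for 90 minutes at 37 degrees C. DiscoveRx reagent added for 30–60 minutes at room temperature; luminescence read, quantitative HTS format.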
An asterisk follows results filed as active; u = inconclusive; x = no result given; [ ] = remark or other dose. Unless noted, calls come from the whole dose curve.

SMILES	Rango complex inh	Rango dissoc inh	TSG101-PTAP inh	DRD3 agonist	MmCpn inh	DRD3 antagonist
COc1ccc(OC)c(C2C(C(=O)Nc3nc4ccccc4s3)=C(C)NC3=C2C(=O)CCC3)c1 (stereo unspecified)	u	u	-4%	30*	0%	44
COc1ccc(N2CCN(CCCn3c(=S)[nH]c4ccccc4c3=O)CC2)cc1	-1%	9%	-6%	-3	4%	-75*
COC(=O)c1ccc(-c2nc(CN3CCCN(C(=O)c4ccco4)CC3)c(C)o2)cc1	1%	-24%	-2%	-1	1%	4
Cc1nc(-n2nc(C)c(CCC(C)C)c2C)sc1C(=O)Nc1ccc(Cl)cc1	x	x	x	11	x	x
COc1cccc(C(=O)Nc2cccc(C(=O)NC3=NN(c4c(Cl)cc(Cl)cc4Cl)C(=O)C3)c2)c1	-5%	3%	-8%	-6	2%	u
CC(=O)C1=C(S(=O)(=O)c2ccc(C)cc2)CS(=O)(=O)C1	u	u	-3%	-7	-5%	-67*
Cc1nc(NCc2ccco2)c2c3c(sc2n1)CCC3	-1%	2%	-5%	5	-2%	5
CCCCCCCCCCCC(=O)OC[C@@H](O)C1OC[C@H](O)[C@H]1O (stereo partly specified)	x	x	x	2	x	x
CCOC(=O)N1CCN(C2CC(=O)N(c3ccc(Oc4ccccc4)cc3)C2=O)CC1 (stereo unspecified)	1%	-1%	-4%	53*	0%	15
COc1ccc(CC2(CO)CCN(C/C=C/c3ccccc3OC)CC2)cc1	0%	-11%	0%	-26	1%	-93*
COc1ccc(SCC(=O)c2cc(C)c(OC(=S)N(C)C)c(C)c2)cc1	-1%	8%	0%	0	-1%	-51*
Cc1ccc(C(=O)c2cc3ccccc3o2)cc1[N+](=O)[O-]	-5%	0%	-2%	-4	0%	u
O=C(O)c1ccc(Cn2ccc3ccccc32)o1	u	-4%	1%	8	0%	-4
O=C(/C=C/c1ccc(Cl)cc1Cl)NC(=S)Nc1ccc(CN2CCOCC2)cc1	1%	19%	-3%	-30	1%	-83*
CCc1nnc(NC(=O)c2ccc(S(=O)(=O)N(CC(C)C)CC(C)C)cc2)o1	1%	5%	-11%	-7	-1%	-107*
COc1cccc(-n2c(=O)c3sc4ccccc4c3n(CC(=O)Nc3cccc(Cl)c3)c2=O)c1	x	x	x	17	x	x
Cc1cccc(NC(=O)[C@H](NC(=O)[C@@H]2Cc3ccccc3CN2)c2ccccc2)c1	2%	0%	3%	-20	-1%	-89*
Cc1cc(OCC(O)CN2CCc3ccccc3C2)cc(C(C)C)c1 (stereo unspecified)	-1%	10%	-14%	0	-1%	-68*
CN(C)CCCN1c2ccccc2CCc2ccc(Cl)cc21	0%	8%	0%	-87	-3%[15.4 µM]	-104*
c1coc(-c2nnc3n2C2(CCCC2)Cc2ccccc2-3)c1	2%	-13%	-4%	-2	-1%	-15
COC1=C(C)C(=O)C2=C(C1=O)C1C3CC4=C(C(=O)C(OC)=C(C)C4=O)C(CNC(=O)C(C)=O)N3C(C#N)C(C2)N1C (stereo unspecified)	u	-13%	-4%	-21	x	-57*
COc1ccccc1N1CCN(C(=O)c2ccc3c(c2)N(Cc2ccccc2)C(=O)c2ccccc2S3(=O)=O)CC1	x	x	x	4	x	x
COc1ccc2c(c1)c(CC(=O)Nc1nnc(C3CC3)s1)c(C)n2C(=O)c1ccc(Cl)cc1	4%	-1%	5%	54*	-3%	79
CC1(C)CC(C(=O)Nc2ccccc2)C(=O)O1 (stereo unspecified)	-1%	0%	-6%	12	x	-6
O=C(CC1N=C2c3ccccc3N=C(SCc3cccc(Cl)c3)N2C1=O)NCCc1ccccc1 (stereo unspecified)	x	x	x	-6	x	x
SMILES	Rango complex inh	Rango dissoc inh	TSG101-PTAP inh	DRD3 agonist	MmCpn inh	DRD3 antagonist
O=C(CSCC(=O)N1CCCCC1)Nc1nc(-c2ccccc2)c(-c2ccccc2)s1	-2%	-23%	-5%	-12	-30%	-51*
CCCNc1ccc(S(=O)(=O)N(C(C)C)C(C)C)cn1	-2%	0%	-1%	-11	2%	-75*
COCCCN1C(=O)c2[nH]nc(-c3ccccc3O)c2C1c1ccc(OC)cc1 (stereo unspecified)	x	x	x	-3	x	x
COc1ccccc1N1CCN(CC(O)COc2ccc3c(C)cc(=O)oc3c2)CC1 (stereo unspecified)	5%	-4%	1%	-22	0%	-77*
O=C(/C=C/c1cccc([N+](=O)[O-])c1)N1CCN(c2ccccn2)CC1	6%	-13%	-3%	4	2%	-12
c1ccc(C2(Cn3ccc4ccccc43)OCCO2)cc1	-2%	-14%	-7%	71*	-2%	27
Cc1ccc2c(=O)cc(C(=O)Nc3ccc(S(=O)(=O)N4CCCCC4)cc3)oc2c1	x	x	x	-19	x	x
O=C(NCc1cccc(Cl)c1)c1ccc(NC(=O)N2CCSc3ccccc32)cc1	x	x	x	1	x	x
Cc1ccc(NC(=O)C(C)N2CCc3ccccc3C2)cc1 (stereo unspecified)	11%	-3%	-9%	-23	1%	-76*
CCc1nnc(SCc2ccc(F)cc2Cl)c2cc3sc(C)cc3n12	x	x	x	-11	x	x
COCCCNC(=O)c1c(NC(=O)Cc2coc3cc(C)cc(C)c23)sc2c1CCCC2	x	x	x	-1	x	x
CC1(C(=O)NS(=O)(=O)c2cccc(F)c2)CCN1C(=O)CC1CCCCC1 (stereo unspecified)	x	x	x	30*	x	14
Cc1ccc2c(c1)-c1nc(-c3ccccc3)cc(-c3ccccc3)c1CO2	x	x	x	3	x	x
COC(=O)Cc1ccc(NC(=S)N2CCN(c3cccc(O)c3)CC2)cc1	-1%	6%	1%	32*	0%	1
CC(C)CCn1c(-c2nonc2N)nc2ccccc21	-3%	4%	-2%	1	1%	-51*
COc1ccccc1N1CCN(CCN2C(=O)CC(=C3c4ccccc4-c4ccccc43)C2=O)CC1	-1%	-17%	-3%	-7	x	-76*
O=C(NC1CCCC1)c1ccc2c(=O)n(Cc3ccccc3)c(SCc3ccccc3)nc2c1	x	x	x	-13	x	x
COc1ccc(OC)c(NC(=S)NCC(c2cccnc2)N2CCOCC2)c1 (stereo unspecified)	-4%	2%	-5%	2	-3%	22
C[C@@H]1NC(=O)[C@@H](N)CNC(=O)[C@H](C2CCNC(N)=N2)NC(=O)/C(=C/NC(N)=O)NC(=O)[C@H](CNC(=O)C[C@@H](N)CCCN)NC1=O (stereo partly specified)	x	x	x	-12	x	x
COCCn1c(SCC(=O)Nc2ccc(Br)cc2)nc2c([nH]c3ccccc32)c1=O	x	x	x	5	x	x

High-throughput results as filed in PubChem.
